Inconclusive results are not listed. Calls of active or inactive are those of the source. Calls come from the whole dose curve; as a rule, active = well fitted curve in the direction sought with a large enough effect; inconclusive = small, poorly fitted or top-dose-only effect, or another doubt; inactive = no such curve, though single readings can be large; an effect the other way counts as inactive or inconclusive.
Assays:
[1] = Quantitative High-Throughput drug screen in 47 multiple myeloma cell lines against the NCATS MIPE library collection: EJM_DSMZ cell viability assay (AID 1918926; note: nearly all actives have a fitted effect of over 30% in size; note: potency is the fitted concentration of half-maximal effect)
Procedure, shortened: (§1)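 Myeloma cell lines, 500 cells per well, exposed to MIPE 4.0 library compounds for 48 h at 37C, 5% CO2. Viability from ATP by CellTiter-Glo luminescence; normalised to DMSO (100%) and media-only (0%) wells.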

[2] = Quantitative High-Throughput drug screen in 47 multiple myeloma cell lines against the NCATS MIPE library collection: AMO1_DSMZ cell viability assay (AID 1918927; note: nearly all actives have a fitted effect of over 30% in size; note: potency is the fitted concentration of half-maximal effect)
Procedure, shortened: as §1

[3] = Quantitative High-Throughput drug screen in 47 multiple myeloma cell lines against the NCATS MIPE library collection: ARP1_JJKsccF8 cell viability assay (AID 1918928; note: nearly all actives have a fitted effect of over 40% in size)
Procedure, shortened: (§2)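 Luminescence from CellTiter-Glo, taken after 5 min at room temperature, reports cellular ATP as viability. Cells (500 per well) had been treated 48 h at 37 °C with MIPE 4.0 compounds, scaled between DMSO and medium-only controls.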

[4] = Quantitative High-Throughput drug screen in 47 multiple myeloma cell lines against the NCATS MIPE library collection: ARD_JJKsccE7 cell viability assay (AID 1918929; note: potency is the fitted concentration of half-maximal effect)
Procedure, shortened: as §1

[5] = Quantitative High-Throughput drug screen in 47 multiple myeloma cell lines against the NCATS MIPE library collection: Karpas620_DSMZ cell viability assay (AID 1918959); note: nearly all actives have a fitted effect of over 30% in size; note: potency is the fitted concentration of half-maximal effect
Procedure, shortened: (§3)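 CellTiter-Glo luminescence (ATP) after 48 h compound exposure, 37C/5% CO2; 500 cells/well; MIPE 4.0 approved/investigational drugs pinned in; DMSO = 100%, media only = 0% viability.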

[6] = Quantitative High-Throughput drug screen in 47 multiple myeloma cell lines against the NCATS MIPE library collection: KMM1_JCRB cell viability assay (AID 1918960); note: nearly all actives have a fitted effect of over 30% in size; note: potency is the fitted concentration of half-maximal effect;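 for viability (% of DMSO): 100% = DMSO-treated cells and 0% = medium-only wells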
Procedure, shortened: as §2

[7] = Quantitative High-Throughput drug screen in 47 multiple myeloma cell lines against the NCATS MIPE library collection: JIM1_ECACC cell viability assay (AID 1918964; note: potency is the fitted concentration of half-maximal effect)
Procedure, shortened: as §1

[8] = Quantitative High-Throughput drug screen in 47 multiple myeloma cell lines against the NCATS MIPE library collection: INA6_PLB cell viability assay (AID 1918965; note: nearly all actives have a fitted effect of over 55% in size; note: potency is the fitted concentration of half-maximal effect)
Procedure, shortened: (§4)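 Myeloma cells (500 per well) were exposed to MIPE 4.0 compounds by pin transfer and incubated 48 hours at 37C, 5% CO2. Viability was read as ATP by CellTiter-Glo luminescence, normalised to DMSO (100%) and media-only (0%) wells.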

[9] = Quantitative High-Throughput drug screen in 47 multiple myeloma cell lines against the NCATS MIPE library collection: JJN3_DSMZ cell viability assay (AID 1918966; note: nearly all actives have a fitted effect of over 50% in size; note: potency is the fitted concentration of half-maximal effect)
Procedure, shortened: as §1

[10] = Quantitative High-Throughput drug screen in 47 multiple myeloma cell lines against the NCATS MIPE library collection: Karpas25_ECACC cell viability assay (AID 1918968; note: nearly all actives have a fitted effect of over 35% in size; note: potency is the fitted concentration of half-maximal effect)
Procedure, shortened: as §1

[11] = Quantitative High-Throughput drug screen in 47 multiple myeloma cell lines against the NCATS MIPE library collection: KMS27_JCRB cell viability assay (AID 1918970); note: nearly all actives have a fitted effect of over 30% in size; note: potency is the fitted concentration of half-maximal effect
Procedure, shortened: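 CellTiter-Glo luminescence after 48 h drug exposure at 37 °C; 500 cells/well, 1536-well format, pin-tool compound addition; DMSO = 100%, media-only = 0% viability.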

[12] = Quantitative High-Throughput drug screen in 47 multiple myeloma cell lines against the NCATS MIPE library collection: Karpas417_ECACC cell viability assay (AID 1918961); conditions: Karpas417 myeloma viability, CellTiter-Glo ATP luminescence, 48 h; viability (% of DMSO): at 45.8 µM (top of the series) unless noted; note: potency is the fitted concentration of half-maximal effect
Procedure, shortened: as §4

[13] = Quantitative High-Throughput drug screen in 47 multiple myeloma cell lines against the NCATS MIPE library collection: H1112_PLB cell viability assay (AID 1918967; note: nearly all actives have a fitted effect of over 30% in size; note: potency is the fitted concentration of half-maximal effect)
Procedure, shortened: as §1

[14] = Quantitative High-Throughput drug screen in 47 multiple myeloma cell lines against the NCATS MIPE library collection: KMS20_JCRB cell viability assay (AID 1918973); note: nearly all actives have a fitted effect of over 45% in size; note: potency is the fitted concentration of half-maximal effect
Procedure, shortened: as §1

[15] = Quantitative High-Throughput drug screen in 47 multiple myeloma cell lines against the NCATS MIPE library collection: KMS12PE_JCRB cell viability assay (AID 1918972); note: nearly all actives have a fitted effect of over 30% in size; note: potency is the fitted concentration of half-maximal effect
Procedure, shortened: as §4

[16] = Quantitative High-Throughput drug screen in 47 multiple myeloma cell lines against the NCATS MIPE library collection: KMS12BM_JCRB cell viability assay (AID 1918971); note: nearly all actives have a fitted effect of over 35% in size; note: potency is the fitted concentration of half-maximal effect
Procedure, shortened: (§5)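 We plated 500 myeloma cells per well, pinned in MIPE 4.0 compounds, and incubated for 48 hours at 37C. ATP was then quantified with CellTiter-Glo, with DMSO and media-only wells defining 100% and 0%.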

[17] = Quantitative High-Throughput drug screen in 47 multiple myeloma cell lines against the NCATS MIPE library collection: KMS26_JCRB cell viability assay (AID 1918975); note: nearly all actives have a fitted effect of over 45% in size; note: potency is the fitted concentration of half-maximal effect
Procedure, shortened: as §5

[18] = Quantitative High-Throughput drug screen in 47 multiple myeloma cell lines against the NCATS MIPE library collection: KHM11_PLB cell viability assay (AID 1918962); note: nearly all actives have a fitted effect of over 35% in size; note: potency is the fitted concentration of half-maximal effect
Procedure, shortened: as §3

[19] = Quantitative High-Throughput drug screen in 47 multiple myeloma cell lines against the NCATS MIPE library collection: JIM3_ECACC cell viability assay (AID 1918963; note: nearly all actives have a fitted effect of over 35% in size; note: potency is the fitted concentration of half-maximal effect)
Procedure, shortened: as §3

[20] = Quantitative High-Throughput drug screen in 47 multiple myeloma cell lines against the NCATS MIPE library collection: KMS21BM_JCRB cell viability assay (AID 1918974); conditions: ATP luminescence, 48 h; viability: at 45.8 µM (top of the series) unless noted
Procedure, shortened: as §1

NC(=O)c1cnccn1
inactive: Potency [1] | Potency [2] | Potency [3] | Potency [4] | Potency [5] | Potency [6] | Potency [7] | Potency [8] | Potency [9] | Potency [10] | Potency [11]

O=c1[nH]cnc2[nH]ncc12
active: Potency [4] 23.5 µM
inactive: Potency [1] | Potency [2] | Potency [3] | Potency [5] | Potency [12] | Potency [7] | Potency [13] | Potency [10] | Potency [11] | Potency [14]

Cc1ccccc1C(OCCN(C)C)c1ccccc1 (centres undefined)
inactive: Potency [1] | Potency [2] | Potency [3] | Potency [4] | Potency [5] | Potency [6] | Potency [13] | Potency [10] | Potency [11] | Potency [15]

COc1ccc(CC2=NN3C([C@@H](CCc4ccccc4)[C@@H](C)O)=NC(C)C3C(=O)N2)cc1OC (some centres undefined)
inactive: Potency [1] | Potency [2] | Potency [3] | Potency [5] | Potency [6] | Potency [9] | Potency [13] | Potency [10] | Potency [11] | Potency [16] | Potency [15] | Potency [14]

CCCC(CCC)C(=O)O
inactive: Potency [1] | Potency [2] | Potency [3] | Potency [5] | Potency [6] | Potency [7] | Potency [8] | Potency [11] | Potency [16] | Potency [15] | Potency [17]

CCOc1cc(C=C2C(=O)N(c3ccccc3)N=C2C)cc(Cl)c1OCC(=O)OC
active: Potency [1] 18.7 µM | Potency [12] 8.33 µM | Potency [10] 8.33 µM | Potency [17] 20.9 µM
inactive: Potency [2]

Cc1ccccc1C(C(=O)NC1CCCC1)N(C(=O)Cn1cnc2ccccc21)c1cccc(F)c1 (centres undefined)
active: Potency [2] 0.0264 µM | Potency [8] 20.9 µM | Potency [10] 20.9 µM | Potency [16] 14.8 µM
inactive: Potency [1] | Potency [5] | Potency [6] | Potency [11]

CNC(=O)c1ccc(C)c(-n2c(C)cc(OCc3ccc(F)cc3F)c(Br)c2=O)c1
active: Potency [1] 20.9 µM | Potency [2] 16.6 µM | Potency [6] 4.69 µM | Potency [7] 23.5 µM | Potency [8] 16.6 µM | Potency [13] 7.43 µM | Potency [10] 8.33 µM | Potency [16] 20.9 µM | Potency [15] 18.7 µM

CN[C@@H](C)C(=O)N[C@H]1CCCC[C@H]2CC[C@@H](C(=O)N[C@@H](c3ccccc3)c3cn(CCCCc4ccc(CCCCn5cc([C@@H](NC(=O)[C@@H]6CC[C@@H]7CCCC[C@H](NC(=O)[C@H](C)NC)C(=O)N76)c6ccccc6)nn5)cc4)nn3)N2C1=O
inactive: Potency [16]
active: Potency [1] 5.26 µM | Potency [5] 14.8 µM | Potency [18] 5.26 µM | Potency [8] 8.33 µM | Potency [11] 18.7 µM | Potency [15] 4.69 µM | Potency [14] 4.18 µM

Cc1c(C)c2c(c(C)c1O)CCC(C)(COc1ccc(CC3SC(=O)NC3=O)cc1)O2 (centres undefined)
inactive: Potency [1] | Potency [3] | Potency [9] | Potency [13] | Potency [16]

COc1ccccc1-c1cccc(-c2c(O)c3cc(C#N)c(Cl)cc3[nH]c2=O)c1
inactive: Potency [1] | Potency [3] | Potency [8] | Potency [9] | Potency [13] | Potency [14] | Potency [17]
active: Potency [19] 42.9 µM | Potency [11] 42.9 µM | Potency [15] 48.1 µM | viability [20] 162% [at 92.2 µM]

O=NN(CCCl)C(=O)NCCCl
inactive: Potency [1] | Potency [2] | Potency [5] | Potency [6] | Potency [19] | Potency [7] | Potency [8] | Potency [13] | Potency [10] | Potency [11] | Potency [15] | Potency [20]
active: Potency [9] 0.148 µM

CN(C)C(=O)c1ccc(S(=O)(=O)c2ccc(NC(=O)[C@@](C)(O)C(F)(F)F)c(Cl)c2)cc1
active: Potency [1] 23.5 µM | Potency [2] 14.8 µM | Potency [10] 3.72 µM | Potency [11] 14.8 µM

C#Cc1cccc(Nc2ncnc3cc(OCCOC)c(OCCOC)cc23)c1
active: Potency [1] 6.62 µM | Potency [2] 1.05 µM | Potency [5] 4.69 µM | Potency [19] 9.35 µM | Potency [8] 18.7 µM | Potency [11] 5.26 µM | Potency [16] 20.9 µM | Potency [15] 2.09 µM

CC(=O)Oc1ccccc1C(=O)O
active: Potency [1] 8.33 µM | Potency [13] 7.43 µM | Potency [17] 11.8 µM
inactive: Potency [3] | Potency [6] | Potency [10] | Potency [11] | Potency [15]

COc1ccc2nc(S(=O)Cc3ncc(C)c(OC)c3C)[nH]c2c1 (centres undefined)
inactive: Potency [3] | Potency [19] | Potency [10] | Potency [16] | Potency [14] | Potency [17]
active: Potency [1] 18.7 µM

COc1nc(-c2ccc3c(c2)OCO3)n(-c2ccc(NC(=O)CSc3ccccc3)cc2)n1
inactive: Potency [1] | Potency [3] | Potency [5] | Potency [6] | Potency [12] | Potency [18] | Potency [19] | Potency [7] | Potency [8] | Potency [13] | Potency [10] | Potency [11] | Potency [15]
active: Potency [17] 11.8 µM

O=C(C=Cc1ccc(/C=C/C(=O)Nc2ccc(C3=NCCN3)cc2)cc1)Nc1ccc(C2=NCCN2)cc1
inactive: Potency [1] | Potency [3] | Potency [4] | Potency [5] | Potency [6] | Potency [13] | Potency [10] | Potency [11] | Potency [15] | Potency [14]

Cc1c(CCOc2ccc(C(=O)O)cc2)c2cc(Cl)ccc2n1C(c1ccccc1)c1ccccc1
inactive: Potency [1] | Potency [2] | Potency [5] | Potency [6] | Potency [12] | Potency [18] | Potency [19] | Potency [7] | Potency [8] | Potency [13] | Potency [15] | Potency [14]
active: Potency [10] 20.9 µM | Potency [16] 16.6 µM

— PubChem BioAssay (NCATS)
